Test results taken from the supplement of paper PMC9801561.
± gives the standard deviation of the averaged measurements.

How the values were obtained:
[1] = system: Escherichia coli Nissle 1917; experiment: area under OmniLog respiration curve over 48 h (OmniLog units x h); higher = more growth / nutrient utilisation; extreme values may be limits of the assay; settings: incubation: 48 h, 37 °C
[2] = system: Escherichia coli Nissle 1917; experiment: DuctApe activity index of respiration/growth curve (0 no growth to 9 maximum) (index 0-9); higher = more growth / nutrient utilisation, active = 3 or more; extreme values may be limits of the assay; settings: incubation: 48 h, 37 °C
[3] = nutrient role: sole phosphorus source (pyruvate carbon)
[4] = nutrient role: sole sulfur source (pyruvate carbon)
[5] = nutrient role: sole nitrogen source (pyruvate carbon)
[6] = nutrient role: C-Source, carboxylic acid
[7] = nutrient role: C-Source, carbohydrate
[8] = nutrient role: N-Source, inorganic
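Throughout, for DuctApe activity index of respiration/growth curve (0 no growth to 9 maximum): biolog PM4 phosphorus and sulfur plates, tetrazolium violet dye reduction read in the OmniLog every 15 min, kinetic curves scored by DuctApe, each plate run in triplicate.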

Q: With `O=C(O)[C@H](O)[C@@H](O)[C@H](O)[C@H](O)COP(=O)(O)O` [6-Phospho-Gluconic acid] as the compound, how does the “area under OmniLog respiration curve” value [1, 3] read?
A: 9360 ± 510

Q: What about the DuctApe activity index [2, 3] of the same compound?
A: 9 (active)

Q: For `CC(=O)N[C@@H](CS)C(=O)O` [N-Acetyl-L-Cysteine], which “area under OmniLog respiration curve” value [1, 4] is on record?
A: 55.4 ± 54

Q: And the DuctApe activity index [2, 4]?
A: 0.333 (inactive)

Q: `Nc1nc2[nH]cnc2c(=O)[nH]1` [Guanine] was tested. Which “area under OmniLog respiration curve” value [1, 5] did it give?
A: 27.5 ± 39

Q: And the DuctApe activity index [2, 5]?
A: 0 (inactive)

Q: How did the “area under OmniLog respiration curve” value [1, 5] turn out when `N[C@H](CCC(=O)O)C(=O)O` [D-Glutamic acid] was run?
A: 57.1 ± 89

Q: And the DuctApe activity index [2, 5]?
A: 0.667 (inactive)

Q: Which “area under OmniLog respiration curve” value [1, 6] does the source give for `C[N+](C)(C)CC(O)CC(=O)[O-]` (racemic) [D,L-Carnitine] here?
A: 5.03 ± 0.54

Q: And the DuctApe activity index [2, 6]?
A: 0 (inactive)

Q: What does the source list for `O=C(O)CC(O)(CC(=O)O)C(=O)O` [Citric acid]?
A: area under OmniLog respiration curve [1, 6]: 31.1 ± 32; DuctApe activity index [2, 6]: 0 (inactive)

Q: What does the source list for `N[C@@H](CS(=O)O)C(=O)O` [L-Cysteine Sulfinic acid]?
A: area under OmniLog respiration curve [1, 4]: 7460 ± 360; DuctApe activity index [2, 4]: 7.67 (active)

Q: How did the “area under OmniLog respiration curve” value [1, 3] turn out when `C[N+](C)(C)CCOP(=O)(O)O` [Phosphoryl Choline] was run?
A: 8840 ± 430

Q: And the DuctApe activity index [2, 3]?
A: 8.67 (active)

Q: With `O=C(O)COP(=O)(O)O` [Phospho-Glycolic acid] as the compound, how does the “area under OmniLog respiration curve” value [1, 3] read?
A: 9060 ± 940

Q: And the DuctApe activity index [2, 3]?
A: 8.67 (active)

Q: Which “area under OmniLog respiration curve” value [1, 7] does the source give for `OC[C@@]12OC[C@@H](O1)[C@@H](O)[C@@H](O)[C@@H]2O` [Sedoheptulosan] here?
A: 201 ± 160

Q: What about the DuctApe activity index [2, 7] of the same compound?
A: 1.33 (inactive)

Q: What does the source list for `OC1OC[C@@H](O)[C@@H](O)[C@@H]1O` (stereo partly drawn) [D-Arabinose]?
A: area under OmniLog respiration curve [1, 7]: 2440 ± 230; DuctApe activity index [2, 7]: 4 (active)

Q: Which results are given for `N` [Ammonia]?
A: area under OmniLog respiration curve [1, 8]: 8190 ± 1000; DuctApe activity index [2, 8]: 8.33 (active)

Q: `CCC(=O)O` [Propionic acid] was tested. Which “area under OmniLog respiration curve” value [1, 6] did it give?
A: 7450 ± 300

Q: And the DuctApe activity index [2, 6]?
A: 8 (active)

Q: Which results are given for `O=C(O)CC(=O)O` [Malonic acid]?
A: area under OmniLog respiration curve [1, 6]: 4.72; DuctApe activity index [2, 6]: 0 (inactive)

Q: Which results are given for `Nc1ncnc2c1ncn2[C@H]1C[C@H](O)[C@@H](CO)O1` [2`-Deoxyadenosine]?
A: area under OmniLog respiration curve [1, 7]: 8940 ± 560; DuctApe activity index [2, 7]: 8.67 (active)

Q: What does the source list for `OCC(O)C(O)C(O)CO` (stereo not drawn) [Adonitol]?
A: area under OmniLog respiration curve [1, 7]: 2610 ± 350; DuctApe activity index [2, 7]: 5 (active)

Q: What does the source list for `O=C(O)C(=O)O` [Oxalic acid]?
A: area under OmniLog respiration curve [1, 6]: 5.41 ± 1.2; DuctApe activity index [2, 6]: 0 (inactive)

Q: With `OCC1OC(O)(CO)C(O)C1O` [D-Fructose] as the compound, how does the “area under OmniLog respiration curve” value [1, 7] read?
A: 8740 ± 720

Q: What about the DuctApe activity index [2, 7] of the same compound?
A: 8.67 (active)

Q: Which “area under OmniLog respiration curve” value [1, 5] does the source give for `NC(N)=O` here?
A: 4.72

Q: And the DuctApe activity index [2, 5]?
A: 0 (inactive)
